The source of these data is PubChem BioAssay (Tox21).

Molecules are shown by their SMILES. Inconclusive results are not listed. A call without a number means that no potency is given here. The source made the active and inactive calls. Calls follow the shape of the dose curve; as a rule, active = well fitted cell-killing curve with a large enough effect in the repeat runs; inconclusive = weak or mixed curves, or effect the other way; inactive = flat fitted curve, though single readings scatter.
Potency is read from the fitted curve at half-maximal effect.

The test in a line: qHTS assay to identify small molecule antagonists of the retinoid acid receptor (RAR) signaling pathway - cell viability counter screen (AID 1159551). Also: nearly all actives have a fitted effect of over 35% in size. The following applies: C3RL4 cells viability, ATP luminescence (CellTiter-Glo), 6 h; series mostly up to 92.4 µM. The essentials:
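Cytotoxicity counter screen: ATP content quantified by CellTiter-Glo luminescence in C3RL4 cells treated 6 hr at 37 C with compound and retinol (1 uM final). Cells plated at 1,000/well and cultured overnight before dosing.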
A general note: In qHTS, concentration-response curves come from the screen itself.
As to `CCCCCCCCCCCCCCCC[N+](C)(C)CCN(Cc1ccc(OC)cc1)c1ncccn1`, the Potency is 29.8 µM (active).
Then `O=C(Oc1cccc2cccnc12)c1ccccc1`, with “inactive”; and `O=C(O)c1cc(O)c2c(c1)C(=O)c1cccc(O)c1C2=O`, with “inactive”; and `CCCCCCCCS(=O)C(C)Cc1ccc2c(c1)OCO2` (stereo unspecified), with “inactive”.
Take `CCCCN1C(=O)[C@@H]([C@H](O)C2CCCCC2)NC(=O)C12CCN(Cc1ccc(Oc3ccc(C(=O)O)cc3)cc1)CC2`: the Potency result is “inactive”.
Regarding `CNCc1cc(F)ccc1Oc1ccc(Cl)c(Cl)c1`, the Potency result is “inactive”.
In the case of `CC(=O)S[C@@H]1CC2=CC(=O)CC[C@]2(C)[C@H]2CC[C@@]3(C)[C@@H](CC[C@@]34CCC(=O)O4)[C@H]12`, the Potency result is “inactive”.
Consider `CCCCCCCC[N+](CCCCCCCC)(CCCCCCCC)CCCCCCCC`, for which the Potency was 27.3 µM (active).
Turning to `O=C(Nc1cccc(Cl)c1)OCC#CCCl`, the Potency result is “inactive”.
Then `Nc1ccc2c3c(cccc13)-c1ccccc1-2`, with “inactive”; and `CCC(CN)=C(c1ccccc1)c1ccccc1`, with “inactive”; and `CCCCCCCCCCCCCCCC(=O)OC[C@H](O)[C@H]1OC(=O)C(O)=C1O`, with “inactive”.
Then `C[C@@H]1C[C@H]2[C@@H]3CCC4=CC(=O)C=C[C@]4(C)[C@@]3(Cl)[C@@H](O)C[C@]2(C)[C@@]1(OC(=O)c1ccco1)C(=O)CCl`, with “inactive”; and `O=[N+]([O-])c1cc([N+](=O)[O-])c2ccc(S(=O)(=O)O)cc2c1O`, with “inactive”; and `c1cc(C(c2ccc(OCC3CO3)cc2)c2ccc(OCC3CO3)cc2)ccc1OCC1CO1` (stereo unspecified), with “inactive”.
As to `CCCCN(CCCC)c1ccc(C(=O)c2ccccc2C(=O)O)c(O)c1`, the Potency entry was “inactive”.
Then `CCCC/C=C/CCCCO`, with “inactive”; and `CCN(Cc1cccnc1)C(=O)c1cccc(Cl)c1[C@]1(C)C(=O)N(Cc2ccc(OC)cc2OC)c2ccc(Cl)cc21`, with “inactive”.
The result for `NC(=NCCCCCCN=C(N)/N=C(\N)Nc1ccc(Cl)cc1)/N=C(\N)Nc1ccc(Cl)cc1` reads “inactive”; that for `CCOC(=O)c1nc(C(Cl)(Cl)Cl)n(-c2ccc(Cl)cc2Cl)n1`, “inactive”.
Take `CN1CCC(Nc2ncc3ncnc(Nc4ccc(F)c(Cl)c4)c3n2)CC1`: the Potency result was “inactive”.
Then `Cc1nc(-c2ccc3c(c2)CCN(CCC2CCC(NC(=O)/C=C/c4ccc(F)cc4)CC2)CC3)no1` (stereo unspecified), with “inactive”; and `C/C=C1/C(=O)C[C@H]2[C@@H]3CCC4=CC(=O)CC[C@]4(C)[C@H]3CC[C@]12C`, with “inactive”.
For the compound `CC[C@H](c1ccc(O)cc1)[C@@H](CC)c1ccc(O)cc1`, the Potency result was “inactive”.
Then `CSc1ccc2c(c1)C(N1CCN(C)CC1)Cc1ccccc1S2` (stereo unspecified), with “inactive”; and `CNC(=O)c1ccccc1`, with “inactive”.
